These molecules were tested on T1, MEK2. Conditions: concentration: 1 μM, replicates: in singlicate; n = 1.
T1 construct: gene MAP2K2
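Also: KINOMEscan kinase panel screen.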

In order of rising “%Inh” value:
1. COc1cc(Nc2nccc(-c3c(-c4cccc(NC(=O)c5c(F)cccc5F)c4)nn4ccccc34)n2)cc(OC)c1OC [GSK323521]  0%
2. Cc1ccc(S(=O)(=O)Nc2ccc(Nc3nccc(Nc4cccc5[nH]ncc45)n3)cc2)cc1 [GSK581271]  0%
3. CCc1ccc(-c2ccc3c(c2)-c2c(cnn2C)S(=O)(=O)N3C)cc1  0%
4. CC(=O)Nc1nc2cnc(Nc3cc(NC(=O)c4cccc(C5(C#N)CC5)c4Cl)ccc3C)nc2s1  0%
5. COc1cc(Nc2ncc3c(C)nc(-c4cc5ccccc5[nH]4)n3n2)cc(OC)c1OC [GW869516]  0%
6. Nc1n[nH]c2cnc(-c3ccccc3)cc12 [SB-642124]  0%
7. COc1cc(Nc2nccc(N3CCC(NC(=O)Nc4cccc(C(C)=O)c4)C3)n2)cc(OC)c1OC (stereo not shown) [GSK1379753]  0%
8. c1ccc(-c2cnc3nccnn23)cc1 [AH20685]  0%
9. COc1cc(Nc2nccc(N3CCC(NC(=O)c4cc5ccccc5s4)C3)n2)cc(OC)c1OC (stereo not shown) [GSK1379760]  0%
10. Cl.Cl.NCC(NCc1ccc(-c2ccnc3[nH]ccc23)s1)c1ccccc1 (stereo not shown) [GSK1321565]  0%
11. Cl.NC(=O)c1cccc(Nc2nccc(Nc3ccc(Oc4c(Cl)cccc4Cl)c(Cl)c3)n2)c1 [GW659009]  0%
12. O=C(Nc1ccccc1F)NC1CCN(c2ccnc(Nc3ccc(F)cc3)n2)CC1 [GSK1379800]  0%
13. CN(C)S(=O)(=O)c1cc(-c2ccc3nccc(-c4cccc(S(N)(=O)=O)c4)c3c2)cnc1N [GSK1669921]  0%
14. CCCCc1nn2ncccc2c1-c1ccnc(Nc2ccc(N3CCN(C)CC3)cc2)n1 [GW684941]  0%
15. c1ccc(-c2n[nH]cc2Nc2ccnc3ccccc23)nc1 [GW694077]  0%
16. Nc1ncc(-c2ccc3nccc(-c4ccncc4)c3c2)cc1S(=O)(=O)N1CCOCC1 [GSK1627798]  0%
17. COC(=O)Nc1nc2ccc(Oc3ccc(NC(=O)Nc4cc(C(F)(F)F)ccc4F)cc3)cc2n1C.Cl [GW692089]  1%
18. O=C(NC1CCN(c2ccnc(Nc3ccc(F)cc3)n2)C1)c1cc2ccccc2s1 (stereo not shown) [GSK1379716]  4%
19. Cl.c1ccc(-c2ccc3c(Nc4ccc5[nH]ncc5c4)ccnc3c2)nc1 [GW440137]  5%
20. O=c1[nH]cc(-c2ccc(N3CCOCC3)cc2)c2sc(-c3cn[nH]c3)cc12 [GSK2276055]  9%
21. Nc1ncnc2c1nc(-c1ccccc1)n2-c1ccccc1 [SKF-97293]  14%
22. O=C(Nc1cccc(-c2nn3ccccc3c2-c2ccnc(Nc3cccc(F)c3)n2)c1)c1c(F)ccc(F)c1Cl [GSK357952]  15%
23. Fc1ccc(-c2ncn(C3CCNCC3)c2-c2ccnc(Oc3ccc(-c4ccccc4)cc3)n2)cc1 [SB-245391]  19%
24. CN(c1ccc(NC(=O)Nc2cc(C(F)(F)F)ccc2F)cc1)c1ccnc(Nc2ccc(S(N)(=O)=O)cc2)n1 [GW809893]  19%
25. Cc1cccc(NC(=O)Nc2ccc(Oc3ncnc4ccn(C)c34)cc2)c1  29%
26. Cc1ccc(C(=O)N2CC[C@@H](O)C2)cc1-n1c(C)cc(OCc2ccc(F)cc2F)c(Br)c1=O  36%
27. COc1cccc(C(=O)Nc2cccc(Oc3ccc4nc(NC(=O)C5CC5)cn4n3)c2)c1  43%
28. CC(C)(C)c1ccc2nccc(Nc3cccc(O)c3)c2c1 [GW856795]  44%
29. CN1CCN(Cc2cccc(-c3ccc4c(Nc5ccc(Oc6ccccc6)cc5)ccnc4c3)c2)CC1 [GW578342]  55%
30. COc1cc2c(cc1OCCN1CCNCC1)ncc1c3ccc(C#N)cc3[nH]c21  57%
31. O=C(Nc1cccc(-c2nn3ncccc3c2-c2ccnc(Nc3ccccc3)n2)c1)c1c(F)cccc1F [GSK198271]  77%
32. COCCOCCOc1cc2ncc3c4ccc(C#N)cc4[nH]c3c2cc1OC  80%
33. CN(C)Cc1ccc(-c2ccc3c(Nc4ccc(Oc5ccccn5)cc4)ccnc3c2)o1 [GW567148]  96.8%
34. COc1cc(Nc2nccc(-c3c(-c4cccc(NC(=O)c5c(F)cccc5F)c4)nn4ncccc34)n2)cc(OC)c1OC [GSK327238]  98.4%
